Experimental data: ChEMBL document CHEMBL2218924, “A broad activity screen in support of a chemogenomic map for kinase signalling research and drug discovery” (Biochem J, 2013)

Columns and labels:
[1] = molecular target: T1, Serine/threonine-protein kinase 3 (Homo sapiens) (UniProt Q13188); conditions: at 1 µM
T1 sequence (whole entry): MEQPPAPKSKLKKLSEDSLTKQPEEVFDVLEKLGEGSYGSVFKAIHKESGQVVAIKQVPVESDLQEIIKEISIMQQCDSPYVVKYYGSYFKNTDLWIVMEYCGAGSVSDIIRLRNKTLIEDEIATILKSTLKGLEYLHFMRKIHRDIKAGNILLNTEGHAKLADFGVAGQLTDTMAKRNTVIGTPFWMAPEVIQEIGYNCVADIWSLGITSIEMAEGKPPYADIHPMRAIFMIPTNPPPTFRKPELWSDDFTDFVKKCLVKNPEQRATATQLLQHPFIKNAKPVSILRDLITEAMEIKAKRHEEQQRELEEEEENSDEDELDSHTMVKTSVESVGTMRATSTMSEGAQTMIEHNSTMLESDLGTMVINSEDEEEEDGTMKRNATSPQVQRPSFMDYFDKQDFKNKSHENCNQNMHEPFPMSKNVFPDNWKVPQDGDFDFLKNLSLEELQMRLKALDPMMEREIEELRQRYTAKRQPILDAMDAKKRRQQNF

[2] = molecular target: T1, Serine/threonine-protein kinase 3 (Homo sapiens); conditions: at 10 µM
[3] = molecular target: Serine/threonine-protein kinase 24 (Homo sapiens) (UniProt Q9Y6E0); conditions: at 1 µM
Serine/threonine-protein kinase 24 (Homo sapiens), sequence (Q9Y6E0 whole entry, looked up): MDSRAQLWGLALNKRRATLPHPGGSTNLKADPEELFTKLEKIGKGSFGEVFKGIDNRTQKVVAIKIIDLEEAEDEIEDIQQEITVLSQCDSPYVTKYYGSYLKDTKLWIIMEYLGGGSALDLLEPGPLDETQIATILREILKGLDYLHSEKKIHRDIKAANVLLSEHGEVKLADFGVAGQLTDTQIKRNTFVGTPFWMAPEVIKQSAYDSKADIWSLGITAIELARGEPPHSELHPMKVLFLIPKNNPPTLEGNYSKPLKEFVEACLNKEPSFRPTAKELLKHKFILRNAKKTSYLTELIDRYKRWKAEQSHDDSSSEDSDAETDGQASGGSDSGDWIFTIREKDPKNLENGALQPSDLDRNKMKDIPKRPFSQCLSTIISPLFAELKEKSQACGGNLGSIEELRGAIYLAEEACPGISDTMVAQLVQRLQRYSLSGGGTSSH

[4] = molecular target: Serine/threonine-protein kinase 24 (Homo sapiens) (UniProt Q9Y6E0); conditions: at 10 µM
[5] = molecular target: Hepatocyte growth factor receptor (Homo sapiens) (UniProt P08581); conditions: at 1 µM
Hepatocyte growth factor receptor (Homo sapiens), sequence (P08581 whole entry): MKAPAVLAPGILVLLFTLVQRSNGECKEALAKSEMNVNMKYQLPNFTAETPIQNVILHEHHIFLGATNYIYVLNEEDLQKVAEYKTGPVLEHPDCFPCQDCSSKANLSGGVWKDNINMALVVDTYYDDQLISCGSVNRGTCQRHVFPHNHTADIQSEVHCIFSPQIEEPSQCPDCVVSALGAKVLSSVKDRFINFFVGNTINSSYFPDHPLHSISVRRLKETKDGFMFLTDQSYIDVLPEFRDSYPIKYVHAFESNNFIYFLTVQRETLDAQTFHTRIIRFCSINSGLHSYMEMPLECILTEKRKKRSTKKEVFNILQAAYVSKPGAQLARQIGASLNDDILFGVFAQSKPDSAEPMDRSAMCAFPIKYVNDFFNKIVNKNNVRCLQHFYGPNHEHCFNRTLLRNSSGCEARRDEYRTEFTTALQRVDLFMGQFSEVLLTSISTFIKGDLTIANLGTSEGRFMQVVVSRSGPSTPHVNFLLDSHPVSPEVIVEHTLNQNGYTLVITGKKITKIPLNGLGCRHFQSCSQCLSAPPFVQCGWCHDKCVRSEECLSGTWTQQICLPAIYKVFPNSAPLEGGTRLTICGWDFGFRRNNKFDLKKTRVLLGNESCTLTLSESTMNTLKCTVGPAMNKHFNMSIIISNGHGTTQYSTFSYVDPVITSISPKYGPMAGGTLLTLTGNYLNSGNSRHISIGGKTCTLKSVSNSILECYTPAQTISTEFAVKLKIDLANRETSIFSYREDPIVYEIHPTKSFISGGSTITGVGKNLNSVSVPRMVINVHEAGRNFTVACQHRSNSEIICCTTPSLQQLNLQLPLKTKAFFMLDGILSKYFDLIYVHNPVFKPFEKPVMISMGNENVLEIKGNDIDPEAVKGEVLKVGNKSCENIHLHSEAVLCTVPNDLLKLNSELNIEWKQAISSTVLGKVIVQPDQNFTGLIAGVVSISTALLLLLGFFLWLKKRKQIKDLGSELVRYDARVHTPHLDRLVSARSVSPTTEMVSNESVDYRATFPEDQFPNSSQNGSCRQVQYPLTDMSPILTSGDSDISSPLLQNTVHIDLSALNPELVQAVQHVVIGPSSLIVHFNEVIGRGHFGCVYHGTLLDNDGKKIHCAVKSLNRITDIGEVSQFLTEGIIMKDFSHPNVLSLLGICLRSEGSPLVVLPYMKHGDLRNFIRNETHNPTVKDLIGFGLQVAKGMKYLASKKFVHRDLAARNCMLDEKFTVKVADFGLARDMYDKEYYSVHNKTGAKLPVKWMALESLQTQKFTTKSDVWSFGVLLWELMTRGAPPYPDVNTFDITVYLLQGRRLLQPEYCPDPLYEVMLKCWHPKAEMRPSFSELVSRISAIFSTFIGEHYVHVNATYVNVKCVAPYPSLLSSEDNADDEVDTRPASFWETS

[6] = molecular target: Hepatocyte growth factor receptor (Homo sapiens) (UniProt P08581); conditions: at 10 µM
[7] = molecular target: MAP kinase-interacting serine/threonine-protein kinase 2 (Homo sapiens) (UniProt Q9HBH9); conditions: at 1 µM
MAP kinase-interacting serine/threonine-protein kinase 2 (Homo sapiens), sequence (Q9HBH9 whole entry, looked up): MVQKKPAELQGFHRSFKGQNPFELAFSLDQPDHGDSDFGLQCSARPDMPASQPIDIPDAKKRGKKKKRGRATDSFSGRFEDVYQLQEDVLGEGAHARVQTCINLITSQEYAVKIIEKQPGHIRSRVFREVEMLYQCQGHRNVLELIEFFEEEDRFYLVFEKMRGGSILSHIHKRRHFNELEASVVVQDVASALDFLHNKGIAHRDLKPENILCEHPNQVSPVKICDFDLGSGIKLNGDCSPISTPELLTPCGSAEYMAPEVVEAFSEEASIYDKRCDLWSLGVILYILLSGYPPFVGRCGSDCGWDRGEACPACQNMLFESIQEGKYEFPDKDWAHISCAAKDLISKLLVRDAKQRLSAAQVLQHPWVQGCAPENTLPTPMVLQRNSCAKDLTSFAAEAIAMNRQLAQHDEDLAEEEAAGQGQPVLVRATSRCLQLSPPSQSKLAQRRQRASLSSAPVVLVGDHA

[8] = molecular target: MAP kinase-interacting serine/threonine-protein kinase 2 (Homo sapiens) (UniProt Q9HBH9); conditions: at 10 µM
[9] = molecular target: T2, Tyrosine-protein kinase Mer (Homo sapiens) (UniProt Q12866); conditions: at 10 µM
T2 sequence (whole entry): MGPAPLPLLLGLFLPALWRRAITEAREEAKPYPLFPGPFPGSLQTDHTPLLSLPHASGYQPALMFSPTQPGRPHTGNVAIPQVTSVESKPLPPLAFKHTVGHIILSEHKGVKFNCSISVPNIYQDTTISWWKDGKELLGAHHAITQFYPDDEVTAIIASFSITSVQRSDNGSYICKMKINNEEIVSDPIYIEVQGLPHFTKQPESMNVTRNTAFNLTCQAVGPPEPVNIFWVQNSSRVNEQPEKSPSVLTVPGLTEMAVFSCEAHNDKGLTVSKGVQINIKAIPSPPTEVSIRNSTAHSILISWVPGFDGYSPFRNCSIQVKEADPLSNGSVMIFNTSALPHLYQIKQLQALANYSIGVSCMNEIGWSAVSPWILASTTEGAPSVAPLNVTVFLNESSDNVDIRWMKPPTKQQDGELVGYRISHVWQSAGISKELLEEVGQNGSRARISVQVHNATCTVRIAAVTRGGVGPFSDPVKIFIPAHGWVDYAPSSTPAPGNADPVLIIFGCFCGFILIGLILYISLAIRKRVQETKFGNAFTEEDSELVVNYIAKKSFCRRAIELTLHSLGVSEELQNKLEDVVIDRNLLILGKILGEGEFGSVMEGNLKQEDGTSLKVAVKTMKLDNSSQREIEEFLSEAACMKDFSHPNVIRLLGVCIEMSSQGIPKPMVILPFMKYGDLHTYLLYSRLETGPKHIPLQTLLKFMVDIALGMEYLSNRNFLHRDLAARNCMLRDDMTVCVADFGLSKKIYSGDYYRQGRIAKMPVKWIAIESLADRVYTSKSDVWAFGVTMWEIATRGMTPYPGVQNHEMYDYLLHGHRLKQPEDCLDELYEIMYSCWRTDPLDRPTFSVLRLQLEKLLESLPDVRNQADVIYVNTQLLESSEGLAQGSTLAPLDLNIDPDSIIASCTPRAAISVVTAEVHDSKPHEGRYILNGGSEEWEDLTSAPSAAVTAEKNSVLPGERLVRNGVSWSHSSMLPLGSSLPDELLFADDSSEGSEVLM

[10] = molecular target: T2, Tyrosine-protein kinase Mer (Homo sapiens); conditions: at 1 µM

Structure (SMILES)	residual activity [1]	residual activity [2]	residual activity [3]	residual activity [4]	residual activity [5]	residual activity [6]	residual activity [7]	residual activity [8]	residual activity [9]	residual activity [10]
Cn1c2ccccc2c2c3c(c4c5ccccc5n(CCC#N)c4c21)CNC3=O	2%	2%	47%	57%	107%	106%	10%	10%		
O=C1NC(=O)C(c2c[nH]c3ccccc23)=C1c1c[nH]c2ccccc12	64%	9%	21%	2%		43%			33%	
CCOC(=O)c1c(C)[nH]c(/C=C2\C(=O)Nc3ccccc32)c1C	85%	72%	97%	88%					3%	16%
O=C(CCCc1ccc(-c2ccccc2F)cc1)Nc1ccc(O)cc1	98%	73%	93%	96%			105%	85%	83%	102%
O=C1Nc2ccc(Cl)cc2/C1=C/c1cc(Cl)c(O)c(Cl)c1	49%	2%	56%	50%	87%	79%	90%	61%	58%	92%
CC(C)c1nn(-c2c(Cl)cccc2Cl)c2nc(Cc3ccc(OCCO)cc3)[nH]c(=O)c12	109%	78%	23%	2%	146%	75%	103%	102%	75%	98%
NC(=O)Nc1sc(-c2ccc(F)cc2)cc1C(N)=O			38%	6%			72%	24%	9%	54%
c1ccc(-c2cnc(Nc3ccc(OCCN4CCCC4)cc3)s2)cc1	109%		67%	80%	78%	44%	21%	7%	17%	81%
O=C(Nc1ccc(Cl)cc1)c1ccccc1NCc1ccncc1			72%	77%					99%	101%
O=c1cc(N2CCOCC2)oc2c1ccc1ccccc12			70%	82%		133%	100%	93%	83%	105%
COc1ccc(CNC(=O)Nc2ncc([N+](=O)[O-])s2)cc1			69%	80%						
CCCCc1c(-c2ccc(OC)cc2)[nH]c2nccnc12		68%	70%	60%	118%				80%	68%
Nc1ncnc2c1cnn2-c1ccccc1		93%	68%	84%	98%	85%	56%	22%	92%	101%
Cc1cc(C)c(/C=C2\C(=O)Nc3ccccc32)[nH]1				72%	101%	98%			2%	4%
CC(C)[C@H](CO)Nc1nc(Nc2cc(N)cc(Cl)c2)c2ncn(C(C)C)c2n1		60%	78%	26%	74%	13%	94%	75%	2%	22%
O=c1cc(N2CCOCC2)oc2c(-c3ccccc3)cccc12			59%	55%						
O=c1c(-c2ccc(F)cc2)c(-c2ccncc2)[nH]n1-c1ccc(Cl)cc1				79%	67%	28%				
NCCNc1ncc(C(N)=O)c(Nc2cccc(C(F)(F)F)c2)n1		77%		63%					26%	80%
Oc1cccc(-c2nc(N3CCOCC3)c3oc4ncccc4c3n2)c1			75%	74%	121%	133%			93%	

Structure (SMILES)	residual activity [1]	residual activity [2]	residual activity [3]	residual activity [4]	residual activity [5]	residual activity [6]	residual activity [7]	residual activity [8]	residual activity [9]	residual activity [10]
COc1ccc2c(c1)c(C1=C(c3c[nH]c4ccccc34)C(=O)NC1=O)cn2CCCN(C)C			21%	5%	111%		105%	82%	10%	81%
Fc1ccc(-c2nc3n(c2-c2ccncc2)CCS3)cc1	99%		99%	89%	130%	100%				
COc1ccc(Cl)cc1NC(=O)Nc1cc(C)nc2ccccc12			70%	83%	89%	80%				
COc1ccc(-c2cnc3c(-c4ccsc4)cnn3c2)cc1			67%	81%			95%	87%		
N#C/C(=C\c1ccc(O)c(O)c1)C(=O)NCc1ccccc1			82%	65%	103%	73%		83%		
O=S(=O)(NCCNC/C=C/c1ccc(Br)cc1)c1cccc2cnccc12			78%	52%					25%	
CC(C)(C)n1nc(Cc2cccc3ccccc23)c2c(N)ncnc21	91%	29%		32%	128%	73%	113%	98%		
CC(C)N(CCC(=O)c1ccc2ccccc2c1)Cc1ccccc1			62%	72%		79%		87%		
O=C1Nc2ccccc2/C1=C\c1c(Cl)[nH]c2ccccc12			83%	67%	121%	40%		70%	21%	77%
NC(=O)c1cccc(-c2cc(Nc3ccc(OC(F)(F)F)cc3)ncn2)c1			74%	93%			91%	54%		
CCN1/C(=C/C(C)=O)Sc2ccc(OC)cc21			69%	74%						
O=S(=O)(c1cccc2cnccc12)N1CCCNCC1									77%	
CN([C@@H](Cc1ccc(OS(=O)(=O)c2cccc3cnccc23)cc1)C(=O)N1CCN(c2ccccc2)CC1)S(=O)(=O)c1cccc2cnccc12	99%				85%	114%				
O=C1C(Cl)=C(N2C(=O)CCC2=O)C(=O)c2ccccc21		83%	78%	79%		95%	102%	94%	92%	90%
NC(=O)c1ccc(-c2nc(-c3ccc4c(c3)OCCO4)c(-c3ccccn3)[nH]2)cc1			91%	82%						
O=C(O)/C=C/c1cc(Br)c(Br)c(Br)c1Br			105%	85%	93%	84%	74%		94%	104%
O=C(c1ccccc1)c1ccc(N2CCOCC2)cc1O		95%	86%	68%	86%	66%		80%	85%	
COc1ccc(COc2ccc(Cc3cnc(N)nc3N)cc2OC)cc1			61%	65%	109%	129%	108%	100%		
Nc1nccc(-c2c(-c3ccc(F)cc3)ncn2C2CCNCC2)n1			82%	82%	114%	82%		82%	24%	67%
